Laboratory results as given in the supplement of paper PMC10849652.
Of roughly 7,900 targets only a part is listed; those with a hit were picked by preference. About 0.6% of all pairs of compound and target were hits. Unmarked numbers belong to inactive results.

Tests used:
Assay in all cases: log2 fold change, soluble protein after heating vs DMSO (PISA); higher = thermal stabilisation; K562 cells, 10 uM, 30 min; active = over 0.2 and 3.5 SD of the protein, either way, in both replicates (recomputed)
[1] = compound: CS(=O)(=O)c1ccc(-c2cnc(N)c(C(=O)Nc3ccccc3)n2)cc1
Method in brief: (§1)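 K562 cells at 2×10^6 cells/mL were treated with 10 μM compound for 30 min. Aliquots were heated for 3 min across 48°C-58°C, pooled, and extracted in PBS with 0.5% NP-40 at 4°C; soluble protein was the supernatant after 21,000xg for 90 min. Soluble protein was quantified by TMTpro 16plex LC-MS/MS with channel sums equalised, and reported as log2 fold change in thermal stability against DMSO controls, with values from duplicates.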

crizotinib = compound: C[C@@H](Oc1cc(-c2cnn(C3CCNCC3)c2)cnc1N)c1c(Cl)ccc(F)c1Cl [crizotinib]
Method in brief: as §1

[2] = compound: C[C@@H]1COCCN1C2=NC(=NC(=C2)C3(CC3)S(=O)(=O)C)C4=C5C=CNC5=CC=C4
Method in brief: as §1

[3] = compound: C[C@H](C1=CC=C(C=C1)C(=O)NC2=C3C=CNC3=NC=C2)N
Method in brief: as §1

gandotinib = compound: Cc1cc(Nc2cc(CN3CCOCC3)c3nc(C)c(Cc4ccc(Cl)cc4F)n3n2)n[nH]1 [gandotinib]
Method in brief: as §1

tozasertib = compound: Cc1cc(Nc2cc(N3CCN(C)CC3)nc(Sc3ccc(NC(=O)C4CC4)cc3)n2)n[nH]1 [tozasertib]
Method in brief: as §1

doramapimod = compound: Cc1ccc(-n2nc(C(C)(C)C)cc2NC(=O)Nc2ccc(OCCN3CCOCC3)c3ccccc23)cc1 [doramapimod]
Method in brief: as §1

duvelisib = compound: C[C@H](Nc1ncnc2nc[nH]c12)c1cc2cccc(Cl)c2c(=O)n1-c1ccccc1 [duvelisib]
Method in brief: as §1

[4] = compound: Cc1cc(SCc2sc(-c3ccc(C(F)(F)F)cc3)nc2C)ccc1OCC(=O)O
Method in brief: as §1

ispinesib = compound: Cc1ccc(C(=O)N(CCCN)[C@@H](c2nc3cc(Cl)ccc3c(=O)n2Cc2ccccc2)C(C)C)cc1 [ispinesib]
Method in brief: as §1

UniProt Q70IA6, sequence (Q70IA6 whole entry, looked up): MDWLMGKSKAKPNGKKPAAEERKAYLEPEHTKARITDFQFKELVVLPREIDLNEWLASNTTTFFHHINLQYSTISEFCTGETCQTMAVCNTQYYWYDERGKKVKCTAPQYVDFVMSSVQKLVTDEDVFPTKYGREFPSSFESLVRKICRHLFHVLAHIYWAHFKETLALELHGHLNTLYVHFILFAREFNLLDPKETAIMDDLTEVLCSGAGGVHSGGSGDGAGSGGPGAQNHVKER
UniProt O60361, sequence (O60361 whole entry, looked up): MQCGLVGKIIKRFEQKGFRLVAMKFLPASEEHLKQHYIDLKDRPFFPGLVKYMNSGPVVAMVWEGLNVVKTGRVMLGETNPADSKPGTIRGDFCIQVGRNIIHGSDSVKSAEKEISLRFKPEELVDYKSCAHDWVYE
UniProt Q9BVC4, sequence (Q9BVC4 whole entry, looked up): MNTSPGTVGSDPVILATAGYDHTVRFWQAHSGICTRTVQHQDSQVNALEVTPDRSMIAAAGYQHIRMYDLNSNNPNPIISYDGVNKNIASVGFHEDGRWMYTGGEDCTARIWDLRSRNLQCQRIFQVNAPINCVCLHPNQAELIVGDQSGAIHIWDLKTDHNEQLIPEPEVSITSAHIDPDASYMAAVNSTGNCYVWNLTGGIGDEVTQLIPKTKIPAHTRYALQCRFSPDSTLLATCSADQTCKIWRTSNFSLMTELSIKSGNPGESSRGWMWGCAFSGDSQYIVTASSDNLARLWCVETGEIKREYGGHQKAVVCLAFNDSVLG
UniProt Q9BS92, sequence (Q9BS92 whole entry, looked up): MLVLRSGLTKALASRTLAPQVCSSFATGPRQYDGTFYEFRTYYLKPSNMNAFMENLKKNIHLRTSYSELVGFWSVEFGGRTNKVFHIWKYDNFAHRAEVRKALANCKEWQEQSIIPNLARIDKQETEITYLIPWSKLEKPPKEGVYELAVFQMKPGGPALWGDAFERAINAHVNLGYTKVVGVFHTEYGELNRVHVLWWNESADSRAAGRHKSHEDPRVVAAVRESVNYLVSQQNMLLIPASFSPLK
UniProt P40692, sequence (P40692 whole entry, looked up): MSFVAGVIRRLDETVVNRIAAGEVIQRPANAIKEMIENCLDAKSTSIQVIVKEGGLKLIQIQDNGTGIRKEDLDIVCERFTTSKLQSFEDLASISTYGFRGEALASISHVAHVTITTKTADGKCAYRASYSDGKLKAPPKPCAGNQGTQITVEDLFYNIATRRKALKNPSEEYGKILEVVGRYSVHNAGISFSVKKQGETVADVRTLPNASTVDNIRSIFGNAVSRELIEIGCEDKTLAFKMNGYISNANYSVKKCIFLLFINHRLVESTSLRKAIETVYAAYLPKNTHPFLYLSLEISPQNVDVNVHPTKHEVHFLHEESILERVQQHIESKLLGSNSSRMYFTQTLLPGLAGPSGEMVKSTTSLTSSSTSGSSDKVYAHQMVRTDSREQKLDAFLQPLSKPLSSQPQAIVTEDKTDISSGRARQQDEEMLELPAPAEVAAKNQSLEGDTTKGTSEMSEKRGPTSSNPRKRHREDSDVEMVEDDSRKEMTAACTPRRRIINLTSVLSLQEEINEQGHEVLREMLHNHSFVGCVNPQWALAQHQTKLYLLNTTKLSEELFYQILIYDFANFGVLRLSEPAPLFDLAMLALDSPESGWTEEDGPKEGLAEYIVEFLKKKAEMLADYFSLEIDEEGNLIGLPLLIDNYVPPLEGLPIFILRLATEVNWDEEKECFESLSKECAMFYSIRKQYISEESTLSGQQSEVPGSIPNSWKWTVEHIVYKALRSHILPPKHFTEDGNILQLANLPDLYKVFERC
UniProt B2RBV5, sequence (B2RBV5 whole entry, looked up): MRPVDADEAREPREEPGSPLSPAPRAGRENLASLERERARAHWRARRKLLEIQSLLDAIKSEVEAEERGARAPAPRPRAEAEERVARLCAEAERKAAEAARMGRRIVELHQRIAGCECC
UniProt Q86TA1, sequence (Q86TA1 whole entry, looked up): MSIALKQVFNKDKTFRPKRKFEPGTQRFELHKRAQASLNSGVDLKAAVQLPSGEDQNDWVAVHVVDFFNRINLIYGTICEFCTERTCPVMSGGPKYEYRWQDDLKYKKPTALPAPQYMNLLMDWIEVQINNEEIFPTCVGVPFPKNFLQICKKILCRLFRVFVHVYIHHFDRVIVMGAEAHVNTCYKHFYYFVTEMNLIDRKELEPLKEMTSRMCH
UniProt Q6N063, sequence (Q6N063 whole entry, looked up): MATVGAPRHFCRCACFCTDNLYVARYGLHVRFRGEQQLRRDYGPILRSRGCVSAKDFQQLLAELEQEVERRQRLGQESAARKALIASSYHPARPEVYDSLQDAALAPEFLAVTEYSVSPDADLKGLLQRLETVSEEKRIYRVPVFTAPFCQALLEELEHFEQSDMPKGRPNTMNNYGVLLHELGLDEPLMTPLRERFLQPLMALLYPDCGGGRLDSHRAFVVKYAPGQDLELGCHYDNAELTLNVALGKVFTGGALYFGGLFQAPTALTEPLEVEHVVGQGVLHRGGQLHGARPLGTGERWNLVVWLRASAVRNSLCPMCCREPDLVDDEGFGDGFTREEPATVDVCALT
UniProt O75052, sequence (O75052 whole entry, looked up): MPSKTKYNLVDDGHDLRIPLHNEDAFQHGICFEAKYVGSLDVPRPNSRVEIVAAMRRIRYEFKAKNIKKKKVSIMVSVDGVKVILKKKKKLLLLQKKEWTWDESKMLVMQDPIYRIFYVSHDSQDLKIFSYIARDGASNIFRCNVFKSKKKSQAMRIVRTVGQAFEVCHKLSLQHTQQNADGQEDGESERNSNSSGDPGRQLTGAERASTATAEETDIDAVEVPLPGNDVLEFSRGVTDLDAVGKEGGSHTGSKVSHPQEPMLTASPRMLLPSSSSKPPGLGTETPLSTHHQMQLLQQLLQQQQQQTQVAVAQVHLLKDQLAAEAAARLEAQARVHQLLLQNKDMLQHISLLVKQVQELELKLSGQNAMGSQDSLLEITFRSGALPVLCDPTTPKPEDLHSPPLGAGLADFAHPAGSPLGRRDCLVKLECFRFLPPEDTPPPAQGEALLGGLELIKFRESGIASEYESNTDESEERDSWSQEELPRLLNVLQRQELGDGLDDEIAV
UniProt Q8WZ82, sequence (Q8WZ82 whole entry, looked up): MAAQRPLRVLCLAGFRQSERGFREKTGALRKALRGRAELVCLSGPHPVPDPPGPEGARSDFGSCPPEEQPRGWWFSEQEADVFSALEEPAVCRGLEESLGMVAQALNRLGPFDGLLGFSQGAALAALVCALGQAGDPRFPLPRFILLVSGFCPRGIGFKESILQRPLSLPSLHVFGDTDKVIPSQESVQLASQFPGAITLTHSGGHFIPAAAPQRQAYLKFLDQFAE
UniProt P25208, sequence (P25208 whole entry, looked up): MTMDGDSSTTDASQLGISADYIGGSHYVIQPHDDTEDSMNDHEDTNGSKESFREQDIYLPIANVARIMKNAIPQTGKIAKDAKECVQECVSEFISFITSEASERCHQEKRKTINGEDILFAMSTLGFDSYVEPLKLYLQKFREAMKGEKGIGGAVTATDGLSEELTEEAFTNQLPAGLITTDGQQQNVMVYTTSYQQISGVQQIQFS
UniProt Q9NZT2, sequence (Q9NZT2 whole entry, looked up): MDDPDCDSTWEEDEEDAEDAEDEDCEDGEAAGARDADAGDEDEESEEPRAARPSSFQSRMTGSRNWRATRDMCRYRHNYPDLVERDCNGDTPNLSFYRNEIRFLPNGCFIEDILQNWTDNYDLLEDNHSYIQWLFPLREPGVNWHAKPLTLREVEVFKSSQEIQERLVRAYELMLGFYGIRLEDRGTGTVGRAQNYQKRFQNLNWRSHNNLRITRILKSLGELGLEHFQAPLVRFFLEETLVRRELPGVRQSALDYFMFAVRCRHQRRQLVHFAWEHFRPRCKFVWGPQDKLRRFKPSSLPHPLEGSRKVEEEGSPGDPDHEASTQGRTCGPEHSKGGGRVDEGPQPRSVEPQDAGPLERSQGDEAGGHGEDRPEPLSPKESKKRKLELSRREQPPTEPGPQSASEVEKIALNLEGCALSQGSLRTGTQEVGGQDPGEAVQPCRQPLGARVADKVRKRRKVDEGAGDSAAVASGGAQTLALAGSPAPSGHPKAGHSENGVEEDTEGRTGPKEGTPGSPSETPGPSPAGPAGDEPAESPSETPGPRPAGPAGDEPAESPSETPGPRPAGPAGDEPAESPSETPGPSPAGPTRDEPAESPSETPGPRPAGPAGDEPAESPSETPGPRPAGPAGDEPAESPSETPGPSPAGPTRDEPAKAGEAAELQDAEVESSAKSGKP
UniProt O75030, sequence (O75030 whole entry, looked up): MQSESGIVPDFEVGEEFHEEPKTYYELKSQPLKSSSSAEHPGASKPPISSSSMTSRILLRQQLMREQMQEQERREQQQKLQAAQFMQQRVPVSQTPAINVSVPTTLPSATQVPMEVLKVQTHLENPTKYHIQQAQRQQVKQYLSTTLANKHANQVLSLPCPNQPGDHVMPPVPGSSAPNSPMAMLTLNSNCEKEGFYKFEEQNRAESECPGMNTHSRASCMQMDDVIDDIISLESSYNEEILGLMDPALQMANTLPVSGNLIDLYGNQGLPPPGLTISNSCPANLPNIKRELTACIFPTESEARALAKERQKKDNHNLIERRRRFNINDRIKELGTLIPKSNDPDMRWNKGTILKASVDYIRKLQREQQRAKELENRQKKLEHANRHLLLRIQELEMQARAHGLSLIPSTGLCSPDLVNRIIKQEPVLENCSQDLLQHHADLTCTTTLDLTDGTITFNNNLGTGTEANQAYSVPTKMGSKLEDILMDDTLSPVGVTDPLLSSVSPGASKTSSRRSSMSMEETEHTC
UniProt P48645, sequence (P48645 whole entry, looked up): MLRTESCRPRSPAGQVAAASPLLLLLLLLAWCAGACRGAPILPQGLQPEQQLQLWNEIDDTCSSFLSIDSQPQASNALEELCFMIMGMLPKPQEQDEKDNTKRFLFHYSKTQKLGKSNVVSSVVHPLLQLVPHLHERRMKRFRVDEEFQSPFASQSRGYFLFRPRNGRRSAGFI
UniProt Q69YL0, sequence (Q69YL0 whole entry, looked up): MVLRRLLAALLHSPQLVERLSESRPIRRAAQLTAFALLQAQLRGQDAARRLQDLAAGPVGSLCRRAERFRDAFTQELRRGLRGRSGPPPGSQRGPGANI

Target | log2 fold change [1] | log2 fold change (crizotinib) | log2 fold change [2] | log2 fold change [3] | log2 fold change (gandotinib) | log2 fold change (tozasertib) | log2 fold change (doramapimod) | log2 fold change (duvelisib) | log2 fold change [4] | log2 fold change (ispinesib)
NDUFB1 (UniProt O75438) | 0.06 | 0.019 | 0.105 | 0.044 | -0.27 | 0.001 | -0.044 |  |  | 
MRPL50 (UniProt Q8N5N7) | -0.031 | 0.133 | 0.045 | -0.045 | 0.04 | 0.042 | 0.092 | -0.016 | 0.104 | 0.199
MIS12 (UniProt Q9H081) | 0.016 | -0.064 | -0.03 | -0.099 | -0.012 | 0.153 | -0.019 | 0.037 | 0.009 | -0.034
NUDT7 (UniProt P0C024) | 0.03 | 0.004 | 0.248 |  | -0.23 | 0.165 | 0.011 |  |  | -0.157
NIPSNAP3B (UniProt Q9BS92) | 0.03 | 0.053 |  | 0.015 | 0.082 | -0.045 | -0.102 | -0.18 | 0.039 | 
MLST8 (UniProt Q9BVC4) | -0.07 | -0.12 | 0.014 | 0.089 |  | 0.006 | 0.042 | 0.067 | 0.079 | 
NFYB (UniProt P25208) | -0.004 | 0.069 |  | -0.084 | 0.011 | 0.085 | -0.028 | -0.123 | -0.124 | 0.168
ORC5 (UniProt O43913) | 0.166 | -0.766 (active) |  | 0.008 | -0.226 | -0.007 | -0.104 | 0.074 | 0.135 | -0.152
MRPS6 (UniProt P82932) | -0.038 | -0.076 | 0.117 | 0.085 | -0.016 | 0.022 | 0.048 | -0.002 | 0.081 | -0.208
NPC1 (UniProt O15118) | 0.016 | -0.132 | 0.024 | -0.102 | 0.015 | -0.04 | -0.087 | 0.043 | -0.038 | -0.148
NME2P1 (UniProt O60361) | -0.093 | -0.066 | -0.114 | 0.079 | -0.346 | -0.012 | 0.27 |  |  | -0.119
OSBPL3 (UniProt Q9H4L5) | 0.245 | -0.017 | -0.416 | 0.572 |  | 0.198 | 0.189 | -0.098 | 0.063 | -0.36
OGFR (UniProt Q9NZT2) | 0.074 | -0.067 | 0.034 | 0.19 | -0.058 | 0.021 | 0.082 | -0.016 | 0.133 | -0.068
NA, A0A2R8Y3M9 | -0.084 | 0.013 |  | -0.011 | -0.099 |  | -0.008 | -0.299 | -0.107 | -0.125
NPC1L1 (UniProt Q9UHC9) | 0.002 | -0.07 |  | -0.044 |  | -0.059 | 0.033 | 0.107 | -0.159 | 
NOS1AP (UniProt O75052) |  |  | 0.101 | 0.237 |  | -0.164 |  |  |  | -0.279
OAF (UniProt Q86UD1) | -0.112 |  |  |  |  |  |  |  |  | 0.014
MITF (UniProt O75030) | 0.026 | -0.137 |  |  | -0.13 |  | 0.006 |  |  | 
MMADHC (UniProt Q9H3L0) |  | 0.065 |  | 0.093 | -0.087 | -0.001 | 0.099 | 0.007 | 0.084 | -0.038
MSANTD2 (UniProt Q6P1R3) | 0.295 |  | 0.089 |  |  | 0.064 |  | 0.019 | 0.039 | 
MORC2 (UniProt Q9Y6X9) |  | 0.027 | 0.065 |  |  |  | -0.042 |  |  | 
MTHFD1, A0A384N5Y3 | 0.109 |  | 0.117 | -0.008 | -0.036 | -0.11 |  | 0.108 | 0.081 | -0.082
NMU (UniProt P48645) |  | 0.025 | -0.445 | -0.026 | -0.159 | -0.092 | -0.04 | -0.001 | 0.127 | -0.186
MRFAP1 (UniProt Q9Y605) | -0.066 | -0.142 |  | -0.048 | -0.014 | 0.027 | 0.045 | 0.072 | -0.023 | 0.016
OXR1 isoform 2 (UniProt Q8N573) |  | -0.027 | 0.187 | -0.105 | -0.225 | 0.005 | 0.022 | 0.024 | 0.043 | -0.134
NA isoform 3 (UniProt Q4G0T1) | 0.023 | -0.004 |  | -0.157 |  | 0.005 | 0.077 | 0.042 | -0.001 | -0.099

Target | log2 fold change [1] | log2 fold change (crizotinib) | log2 fold change [2] | log2 fold change [3] | log2 fold change (gandotinib) | log2 fold change (tozasertib) | log2 fold change (doramapimod) | log2 fold change (duvelisib) | log2 fold change [4] | log2 fold change (ispinesib)
NCOA5 (UniProt Q9HCD5) | -0.005 | -0.131 |  |  | 0.05 |  | 0.168 | -0.155 | 0.052 | 0.02
NUDT1 (UniProt P36639) | 0.185 |  | 0.08 | 0.107 | -0.167 | -0.057 | -0.113 | 0.61 | 0.017 | 0.012
OSBPL2 (UniProt Q9H1P3) |  |  |  | 0.124 |  |  |  |  |  | 
NA (UniProt J3KR12) |  | 0.251 | 0.061 |  |  |  | -0.017 |  |  | 0.006
OVCA2 (UniProt Q8WZ82) |  | 0.064 |  |  | -0.232 |  | -0.186 |  |  | 0.026
MYSM1 (UniProt Q5VVJ2) | 0.067 | -0.091 |  |  |  |  | -0.045 |  |  | 0.128
MYO19 (UniProt Q96H55) |  | 0.047 | -0.215 | 0.491 | -0.081 |  | 0.066 | -0.07 | 0.158 | -0.065
OGFOD2 (UniProt Q6N063) |  | 0.04 | 0.042 | -0.058 | 0.278 | 0.003 | 0.042 | 0.035 | 0.034 | -0.032
NAP1L1 (UniProt B7Z9C2) |  | -0.015 |  |  | 0.041 |  | 0.155 | 0.327 | 0.433 | 
MYH16 (UniProt Q9H6N6) | -0.33 | -0.097 |  | -0.012 | -0.279 | -0.027 | 0.399 |  |  | 
NELFCD (UniProt Q8IXH7) |  | 0.349 | 0.145 | 0.006 | -0.327 |  | 0.025 | 0.13 | 0.249 | 
MOB3B (UniProt Q86TA1) |  | -0.078 |  | 0.098 | 0.039 | -0.025 | 0 |  |  | 
NKAP (UniProt Q8N5F7) |  | -0.113 | -0.118 | 0.013 | 0.041 | 0.039 | 0.042 | 0.016 | -0.034 | 0.001
MXRA7 isoform 3 (UniProt P84157) |  |  |  |  |  |  |  |  |  | -0.092
NCBP2AS2 (UniProt Q69YL0) | -0.092 |  |  | -0.027 | -0.064 | -0.034 |  | 0.037 | 0.044 | -0.48 (active)
NA, A0A1W2PSA9 |  |  |  | 0.041 | 0.403 | -0.062 |  | 0.311 | -0.371 | -0.059
MRM2 (UniProt Q9UI43) |  |  |  | -0.042 |  | -0.119 |  | 0 | 0.123 | 
MT-ND2 (UniProt P03891) |  | 0.096 |  | -0.028 | -0.064 | 0.07 | -0.141 | 0.177 | 0.101 | 0.336
PAFAH2 (UniProt Q99487) | 0.005 | 0.029 |  | 0.08 |  | -0.011 | 0.053 | 0.215 | -0.057 | -0.044
NOLC1 isoform 3 (UniProt Q14978) |  |  |  | -0.305 |  |  |  |  |  | 
NUDT6 (UniProt P53370) |  | 0.069 | 0.122 | 0.6 |  | -0.036 | -0.127 | 0.019 | -0.094 | -0.097
NA, A0A494C071 |  | -0.887 (active) | 0.137 | 0.043 | -0.352 | -0.152 | 0.104 | 0.007 | -0.102 | 
NA (UniProt B2RBV5) | -0.027 |  | 0.064 |  | 0 |  |  |  |  | 
MLH1 (UniProt P40692) |  |  | 0.042 | -0.127 | -0.068 | -0.124 |  | 0 | 0.094 | 
NRGN (UniProt Q92686) |  | 0.241 | 0.043 |  | 0.891 (active) |  | -0.282 |  |  | 0
MOB2 isoform 3 (UniProt Q70IA6) |  |  | -0.166 | 0.044 | -0.093 | -0.1 |  |  |  | -0.025
